# According to a collection of fitness landscapes (doi:10.1038/s41467-024-54723-y):
# In all, about 18,000 sequences were measured (“TetR repression strength (sort-seq, GFP reporter)”: median about 0.23, highest 2% from about 0.68 on). Only a selection was taken, and the highest values are over-represented in it overall.
# Biological target: TetR (class B, Tn10) (UniProt P04483)
# Assay: TetR repression strength (sort-seq, GFP reporter) (relative to tetO2 = 1); higher = stronger repression
# Details: E. coli
# In short: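 Three independent transformations of E. coli SIG10-MAX were made with a low-copy plasmid library randomizing eight operator positions between a constitutive promoter and sfGFP, with constitutive TetR. Following 5 h at 37 °C in LB plus 50 µg/mL chloramphenicol, 10^6 cells went through FACS into 13 fluorescence bins, and each bin was sequenced by Illumina. Repression strength was defined as the top bin index plus one minus the read-weighted mean bin, divided by the unaltered operator's value. Averages included only members reaching ≥30 reads in all replicates with a CV ≤0.5.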
# TetR (class B, Tn10), sequence (P04483 whole entry): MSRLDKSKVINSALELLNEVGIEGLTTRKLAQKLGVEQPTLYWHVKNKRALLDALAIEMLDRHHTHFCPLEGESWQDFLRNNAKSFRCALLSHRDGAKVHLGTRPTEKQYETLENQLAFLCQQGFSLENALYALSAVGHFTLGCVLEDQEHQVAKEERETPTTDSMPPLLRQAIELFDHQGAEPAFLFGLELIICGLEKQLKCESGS
row,Sequence,TetR repression strength
1,TCCCGGTCAGTGAAGGAGA,0.236
2,TCCCTAGCAGTTGTAGAGA,0.509
3,TCCCACTTAGTTGGGGAGA,0.201
4,TCCCAATAAGTACGCGAGA,0.348
5,TCCCGATCAGTGAGCGAGA,0.544
6,TCCCGTCCAGTCTGAGAGA,0.152
7,TCCCTGAGAGTCGTGGAGA,0.239
8,TCCCGATAAGTAGAAGAGA,0.585
9,TCCCTAGTAGTTGTTGAGA,0.308
10,TCCCTTTCAGTTACAGAGA,0.363
11,TCCCTGGTAGTGGAGGAGA,0.101
12,TCCCTCCTAGTCTCCGAGA,0.394
13,TCCCACCTAGTCTGCGAGA,0.302
14,TCCCCCCCAGTCTAGGAGA,0.8
15,TCCCCATGAGTCGTCGAGA,0.214
16,TCCCAGCGAGTTAGAGAGA,0.815
17,TCCCTAGAAGTGACGGAGA,0.153
18,TCCCGTATAGTCTGTGAGA,0.0605
19,TCCCGGTGAGTGCGAGAGA,0.189
20,TCCCCTATAGTGGTAGAGA,0.84
21,TCCCCAAAAGTCTTGGAGA,0.681
22,TCCCGGGAAGTGTGTGAGA,0.177
23,TCCCTATGAGTTCGAGAGA,0.195
24,TCCCTTCCAGTTCACGAGA,0.325
25,TCCCGGCTAGTGTGGGAGA,0.221
26,TCCCTCGAAGTGCGGGAGA,0.25

row,Sequence,TetR repression strength
1,TCCCATGGAGTTCGGGAGA,0.228
2,TCCCCTAGAGTTGAGGAGA,0.239
3,TCCCAGGGAGTGGAAGAGA,0.235
4,TCCCAACCAGTCATGGAGA,0.159
5,TCCCTGTGAGTCGTTGAGA,0.443
6,TCCCTATGAGTGGTGGAGA,0.119
7,TCCCACCAAGTCAATGAGA,0.943
8,TCCCTTTCAGTGACCGAGA,0.946
9,TCCCAGTCAGTTCAGGAGA,0.096
10,TCCCTGGGAGTTTAGGAGA,0.302
11,TCCCCTGCAGTGGCTGAGA,0.205
12,TCCCTATCAGTGAGGGAGA,0.5
13,TCCCTTTCAGTGAGTGAGA,0.488
14,TCCCGACCAGTGCAGGAGA,0.805
15,TCCCCTGTAGTCGTAGAGA,0.344
16,TCCCCTGCAGTATGAGAGA,0.855
17,TCCCGATAAGTGATAGAGA,0.733
18,TCCCTGCAAGTCTAGGAGA,0.171
19,TCCCAGCTAGTGAGAGAGA,0.36
20,TCCCAGTGAGTTCGCGAGA,0.402
21,TCCCCTAGAGTGCGCGAGA,0.901
22,TCCCAGGTAGTAATAGAGA,0.443
23,TCCCTACTAGTAGTAGAGA,0.389
24,TCCCGGTCAGTGAGAGAGA,0.591
25,TCCCACATAGTCTTTGAGA,0.244
26,TCCCGCTAAGTTTCTGAGA,0.393

row,Sequence,TetR repression strength
1,TCCCTTCGAGTCCGAGAGA,0.228
2,TCCCCTCTAGTGGCCGAGA,0.17
3,TCCCTGGAAGTGGGGGAGA,0.208
4,TCCCTCATAGTGCTCGAGA,0.581
5,TCCCGAGCAGTGACAGAGA,0.736
6,TCCCAGTAAGTCCGGGAGA,0.157
7,TCCCATTCAGTGATAGAGA,0.707
8,TCCCGGGTAGTGACGGAGA,0.181
9,TCCCGATGAGTTGCTGAGA,0.124
10,TCCCGATCAGTGATGGAGA,0.482
11,TCCCTTCCAGTCATTGAGA,0.225
12,TCCCGTTCAGTGACAGAGA,0.504
13,TCCCTATCAGTGGGGGAGA,0.378
14,TCCCGATGAGTATGTGAGA,0.366
15,TCCCTTTCAGTTTCGGAGA,0.422
16,TCCCTTAAAGTATTAGAGA,0.252
17,TCCCGCGGAGTGGCGGAGA,0.119
18,TCCCTATCAGTGCCGGAGA,1.06
19,TCCCCGATAGTCGACGAGA,0.0424
20,TCCCAGCCAGTTTTGGAGA,0.298
21,TCCCTAGTAGTAGCTGAGA,0.307
22,TCCCTATCAGTGCTCGAGA,0.993
23,TCCCGGTCAGTGATCGAGA,0.684
24,TCCCGGCCAGTCAAAGAGA,0.406
25,TCCCAGCAAGTGTGTGAGA,0.1
26,TCCCGACAAGTTATCGAGA,0.226

row,Sequence,TetR repression strength
1,TCCCCATCAGTGATAGAGA,0.966
2,TCCCGCGTAGTTGTTGAGA,0.402
3,TCCCTATCAGTTGTGGAGA,0.726
4,TCCCTAACAGTCCACGAGA,0.205
5,TCCCCCCCAGTCGATGAGA,0.409
6,TCCCATGAAGTGTGTGAGA,0.127
7,TCCCGGTTAGTAATTGAGA,0.345
8,TCCCAGGCAGTGCTTGAGA,0.113
9,TCCCGAGCAGTGTGTGAGA,0.222
10,TCCCTACAAGTGGAAGAGA,1.21
11,TCCCTGACAGTAGTAGAGA,0.541
12,TCCCTTAAAGTACTCGAGA,1.16
13,TCCCGATGAGTTAGGGAGA,0.296
14,TCCCAATCAGTTATCGAGA,0.468
15,TCCCGGAAAGTAGGCGAGA,0.0444
16,TCCCTTCAAGTGCCGGAGA,1.13
17,TCCCCACGAGTAGTCGAGA,0
18,TCCCTGCCAGTTCATGAGA,0.0931
19,TCCCGGGTAGTCCGGGAGA,0.112
20,TCCCAAAGAGTGGGGGAGA,0.217
21,TCCCATCTAGTGTGGGAGA,1.06
22,TCCCGCTTAGTGTCAGAGA,0.634
23,TCCCCAGGAGTGGGCGAGA,0.894
24,TCCCTTTAAGTTGACGAGA,0.338
25,TCCCTGAGAGTCGATGAGA,0.237
26,TCCCTCTGAGTCGAAGAGA,0.0537

row,Sequence,TetR repression strength
1,TCCCTATAAGTCCTCGAGA,0.529
2,TCCCTTGCAGTGTACGAGA,0.204
3,TCCCCCCAAGTCGGCGAGA,0.00669
4,TCCCTGATAGTGCTCGAGA,0.215
5,TCCCGATCAGTGGCCGAGA,0.565
6,TCCCAGGGAGTAGCGGAGA,0.159
7,TCCCGTGCAGTCGTGGAGA,1
8,TCCCTAAGAGTACCAGAGA,0.429
9,TCCCGATTAGTAAGGGAGA,0.207
10,TCCCGAACAGTGGGTGAGA,0.949
11,TCCCTGGCAGTTAGGGAGA,0.365
12,TCCCTGCGAGTGATAGAGA,0.618
13,TCCCGTGTAGTTGTTGAGA,0.0138
14,TCCCAAGAAGTGAAAGAGA,0.2
15,TCCCTATAAGTGAGGGAGA,0.237
16,TCCCTGCAAGTACCTGAGA,0.308
17,TCCCCTTTAGTGCCTGAGA,0.523
18,TCCCGGACAGTCGTCGAGA,0.892
19,TCCCTGATAGTGATCGAGA,0.362
20,TCCCGGTGAGTCAAAGAGA,0.338
21,TCCCTCAGAGTGATAGAGA,0.342
22,TCCCTATGAGTTTAAGAGA,1.03
23,TCCCGGGTAGTCGGTGAGA,0.237
24,TCCCTATCAGTGACAGAGA,0.863
25,TCCCTCGGAGTCTGTGAGA,0.215
26,TCCCGGTAAGTGGCTGAGA,1.11

row,Sequence,TetR repression strength
1,TCCCTTTCAGTATGGGAGA,0.422
2,TCCCCGGCAGTCTGCGAGA,0.266
3,TCCCGAGCAGTTGGTGAGA,0.317
4,TCCCGTTCAGTATGGGAGA,0.106
5,TCCCAGTCAGTGACAGAGA,0.416
6,TCCCAGTGAGTCCATGAGA,0.163
7,TCCCTTCAAGTGCGGGAGA,0.0975
8,TCCCGGCCAGTCTGCGAGA,0.967
9,TCCCCGTGAGTCTGAGAGA,0.215
10,TCCCGATCAGTGATAGAGA,0.778
11,TCCCTATCAGTCCTCGAGA,0.747
12,TCCCTTCGAGTTCTCGAGA,0.207
13,TCCCTATCAGTGCTTGAGA,0.701
14,TCCCTGTCAGTTACTGAGA,0.327
15,TCCCGGCCAGTGGAGGAGA,0.19
16,TCCCAACAAGTGTTCGAGA,0.0254
17,TCCCGAGGAGTTATAGAGA,0.326
18,TCCCCCCGAGTAAGTGAGA,0.278
19,TCCCAGCTAGTGATTGAGA,0.306
20,TCCCGACGAGTAGTGGAGA,0.171
21,TCCCTGTCAGTCACCGAGA,0.664
22,TCCCGTTTAGTGTTAGAGA,0.222
23,TCCCTAACAGTGTTCGAGA,0.305
24,TCCCGTCTAGTTTGTGAGA,0.784
25,TCCCTAAGAGTAAAAGAGA,0.839
26,TCCCTCTCAGTCAGAGAGA,0.423

row,Sequence,TetR repression strength
1,TCCCAATCAGTGAATGAGA,0.603
2,TCCCTTGTAGTTGAAGAGA,0.148
3,TCCCGGTTAGTGTAGGAGA,0.172
4,TCCCTTAGAGTGGTCGAGA,0.215
5,TCCCCGCCAGTCCAGGAGA,0.104
6,TCCCGGGCAGTGCCTGAGA,0.283
7,TCCCATGTAGTGTGGGAGA,0.203
8,TCCCTATCAGTTCTTGAGA,0.539
9,TCCCTGGGAGTTAGTGAGA,0.146
10,TCCCTTGAAGTATCGGAGA,0.146
11,TCCCACCGAGTACGGGAGA,0.135
12,TCCCGGGGAGTTACAGAGA,0.903
13,TCCCTCTGAGTTTGCGAGA,0.335
14,TCCCATGCAGTGCACGAGA,0.17
15,TCCCTTCTAGTCTAAGAGA,0.306
16,TCCCACAGAGTAATGGAGA,0.108
17,TCCCTATCAGTTATTGAGA,0.504
18,TCCCTTTCAGTTATTGAGA,0.55
19,TCCCTTTGAGTAAATGAGA,0.33
20,TCCCGGTAAGTAGCTGAGA,0.208
21,TCCCCAAGAGTCGACGAGA,0.264
22,TCCCACCAAGTAGGAGAGA,0.285
23,TCCCCCGGAGTGGTTGAGA,0.192
24,TCCCAGCAAGTGGGTGAGA,0.699
25,TCCCGCGAAGTGTTTGAGA,0.197
26,TCCCCTAAAGTGCGCGAGA,0.266

row,Sequence,TetR repression strength
1,TCCCGCAGAGTGTAAGAGA,0.753
2,TCCCATCAAGTTAATGAGA,0.0658
3,TCCCGTTCAGTAGGCGAGA,0.261
4,TCCCGATCAGTGACTGAGA,0.427
5,TCCCGACGAGTAAGTGAGA,0.0202
6,TCCCGGAGAGTAGCGGAGA,0.287
7,TCCCTCACAGTGTGGGAGA,1.22
8,TCCCACGCAGTAGGGGAGA,0.689
9,TCCCTGTCAGTCGGGGAGA,0.154
10,TCCCGTACAGTGTTAGAGA,0.284
11,TCCCTACTAGTCCTCGAGA,1.12
12,TCCCCTAAAGTGAAGGAGA,0.721
13,TCCCCGGGAGTGAGGGAGA,0.13
14,TCCCAAGGAGTGGGTGAGA,0.185
15,TCCCGAGCAGTTAGAGAGA,0.202
16,TCCCTTGTAGTATGTGAGA,0.133
17,TCCCCTGCAGTATTAGAGA,0.211
18,TCCCGGCGAGTGGTAGAGA,0.306
19,TCCCTATGAGTGACCGAGA,0.604
20,TCCCGTGTAGTAGGAGAGA,0.17
21,TCCCTCGTAGTCTAAGAGA,0.142
22,TCCCAGCGAGTAGAAGAGA,0.334
